Results filed as inconclusive are left out. Where a call stands in place of a potency, no number is given. Calls of active or inactive are those of the source. The call rests on the fitted dose curve; in most records, active means well fitted activation curve with a large enough effect in the signal ratio in the repeat runs (not every such curve was filed as active); inconclusive means weak or mixed curves; inactive means flat fitted curve, though single readings scatter; the % refers to the signal ratio.

The nature of the assay: p53 small molecule agonists, cell-based qHTS assay (AID 1963582). As to conditions: HCT-116 p53RE-bla reporter, beta-lactamase FRET ratio, 16 h; series mostly up to 66 µM. From the text: National Center for Advancing Translational Sciences [NCATS]
Division of Preclinical Innovation [DPI]
U.S. Environmental Protection Agency [EPA]
National Institutes of Environmental Health Sciences [NIEHS]
National Toxicology Program [NTP]
U.S. Food and Drug Administration [FDA]
p53, a tumor suppressor protein, is activated following cellular insult, including DNA damage and other cellular stresses. The activation of p53 regulates cell fate by inducing DNA repair, cell cycle arrest, apoptosis, or cellular senescence. The activation of p53, therefore, is a good indicator of DNA damage and other cellular stresses. […] The activation of the reporter gene under culture conditions can be detected by fluorescence intensity. This cell line was used to screen the Tox21 10K compound library in a 1536-well plate format and to identify agonists that activate the p53 signaling pathway.
Tox21 Assay Protocol Summary:
The p53RE-bla cells were dispensed at 4,000 cells/5 ul/well in 1536-well black wall/clear bottom plates using a Multidrop dispenser. After the assay plates were incubated at a 37 C/5% CO2 incubator for 5 hours, 23 nL of compounds dissolved in DMSO, positive controls or DMSO only was transferred to the assay plate by a pin tool. The plates were incubated at 37 C for 16 hours. After 1 uL of LiveBLAzerTM B/G FRET substrate was added using a Flying Reagent Dispenser, the plates were incubated at room temperature for 2 hours, and fluorescence intensity was measured by an Envision plate reader.
(In general: Quantitative high-throughput screening tests each substance at several concentrations.)
For the molecule `O=C(O)CC(=O)O`, the Potency entry is “inactive”.
For `CC12CCC(C(=O)C1=O)C2(C)C` (stereo not given), the Potency result is “inactive”.
Take `C(=C\c1ccccc1)/c1ccccc1`: the Potency entry is “inactive”.
`C=C(C)[C@@H]1CCC2=CCC[C@@H](C)[C@]2(C)C1`: the Potency result was “inactive”.
On to `Cc1oc(C)c(C(=O)Nc2ccccc2)c1C`, for which the Potency entry is “inactive”.
`CC1CNCC(C)O1` (stereo not given): the Potency entry is “inactive”.
In the case of `CC(=O)N1CCN(c2ccc(O)cc2)CC1`, the Potency result was “inactive”.
For the molecule `O=C(O)c1ccco1`, the Potency entry is “inactive”.
In the case of `C/C=C(\C)C(=O)OC/C=C(\C)CCC=C(C)C`, the Potency entry was “inactive”.
Turning to `c1cnccn1`, the Potency entry is “inactive”.
Same read-out and setting: next, `CC/C=C\CC1=C(C)CCC1=O`: “inactive”.
Take `CCC(C)=O`: the Potency entry was “inactive”.
For `COC(=O)CCC(=O)O`, the Potency result is “inactive”.
Turning to `CC(C)c1cccc(C(C)C)c1N`, the Potency entry was “inactive”.
With `C1=C\CC/C=C\CC/C=C\CC/1`, the Potency entry is “inactive”.
For `NC[C@H]1O[C@H](O[C@H]2[C@H](O)[C@@H](O[C@H]3O[C@H](CO)[C@@H](O)[C@H](N)[C@H]3O)[C@H](N)C[C@@H]2N)[C@H](N)[C@@H](O)[C@@H]1O`, the activation was 0.52% [at 13.5 µM] (inactive).
In the case of `NS(=O)(=O)c1cc2c(cc1C(F)(F)F)NC(Cc1ccccc1)NS2(=O)=O` (stereo not given), the Potency entry is “inactive”.
On to `CCCCCCCCO[C@@H]1O[C@H](CO)[C@@H](O)[C@H](O)[C@H]1O`, for which the Potency entry is “inactive”.
Take `CCCC[O][Al]([O]CCCC)[O]CCCC`: the Potency entry was “inactive”.
For the molecule `CCC(=O)OC(C)(C)C1CC=C(C)CC1` (stereo not given), the Potency result was “inactive”.
Take `CCCCCCCCCCCCCCCCI`: the activation is -4.93% [at 13.5 µM] (inactive).
Consider `C1CN(CCOCCN2CCOCC2)CCO1`, for which the Potency result is “inactive”.
Turning to `CCC(C)(C)C1CCC(OC)CC1` (stereo not given), the Potency result was “inactive”.
`OCCOc1ccc(OCCO)cc1`: the Potency entry is “inactive”.
Turning to `NC(=O)c1ccc([N+](=O)[O-])cc1`, the Potency entry is “inactive”.
On the same count and under the same terms, the entry for `c1coc(CNc2ncnc3nc[nH]c23)c1` is “inactive”.
Still for that read-out and setting: next, `O=Cc1cccc([N+](=O)[O-])c1`: “inactive”; `Cc1ccc(S(N)(=O)=O)cc1`: “inactive”; `CCCSSCCC`: “inactive”.
On the same count and under the same terms, the entry for `Cc1ccc(C(C)(C)O)cc1` is “inactive”; for `CC(=O)O[C@@H]1CC2C3CCc4cc(OC(=O)c5ccccc5)ccc4C3CCC2(C)[C@H]1OC(C)=O` (stereo not given in full) it is “inactive”; for `CCNc1nc(N)nc(Cl)n1` it is “inactive”.
Regarding `FC(F)(F)c1ccccc1Cl`, the Potency entry is “inactive”.
As to `O=C(c1ccccc1)C1(O)CCCCC1`, the Potency result is “inactive”.
The same measure, in the same setting: the entry for `C=C(C)C(=O)OCCC(F)(F)C(F)(F)C(F)(F)C(F)(F)C(F)(F)C(F)(F)F` is “inactive”.
For the molecule `C=CC(=O)CC`, the Potency entry is “inactive”.
Take `SCCSCCS`: the Potency entry was “inactive”.
Same read-out and setting: next, `Cc1ccc(C2OC[C@@H]3OC(c4ccc(C)cc4)O[C@H]([C@H](O)CO)[C@@H]3O2)cc1` (stereo not given in full): “inactive”; `CCC(CO)CO`: “inactive”; `COc1ccc2c(c1)CCCC2=O`: “inactive”.
